NADH coupling – inhibition of NAD/NADH coupling enzymes, library profiling; coupled PK/LDH NADH assays, four targets; IC50, µM (highest dose often 10 µM), for inactives: at the highest dose inhibition; 65,000 tested, 0.02% active; AID 774;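 active = single-dose screening hits from any of four coupled enzyme assays that gave an IC50 when retested across doses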;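 also: the DPM-DC format reads NADH fluorescence rather than 340 nm absorbance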
MK inhibit – blocks S. pneumoniae mevalonate kinase; purified MK, PK/LDH-coupled NADH absorbance 340 nm; inhibition, % at 10 µM; 65,000 tested, 0.48% active;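 active = ranked among the strongest by inhibition in the single 10 µM screen, a fixed top-ranked set picked for dose follow-up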
Spn PMK inh – blocks S. pneumoniae phosphomevalonate kinase; purified PMK, PK/LDH-coupled NADH absorbance 340 nm; inhibition, % at 10 µM; 65,000 tested, 0.49% active;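 active = top-ranked compounds by inhibition in the single 10 µM screen, taking a fixed number of the strongest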;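 also: 0% = full reaction with DMSO carrier and 100% = background rate without enzyme reaction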
Autofluor 339 – intrinsic fluorescence of library compounds, ex339/em460 – biochemical, MLSMR library, data from DPM-DC assay, artefact control, profiling panel; fluorescence fold increase at 10 µM; AID 709; compound autofluorescence, ex339/em460 nm, NADH buffer; hits give high values; 1 = no-compound wells, NADH background; 65,000 tested, 5.5% active;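 active = at 10 µM, mean starting fluorescence two-fold or more over control wells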;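 also: signal is the first read of a kinetic run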
DPM-DC inhibit – blocks S. pneumoniae diphosphomevalonate decarboxylase; calls only at 10 µM; purified DPM-DC, PK/LDH coupled NADH fluorescence; AID 556; 65,000 tested, 0.49% active;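 active = the 320 compounds with the highest percent inhibition in the single-dose primary screen, excluding strongly autofluorescent ones, cut at about 32% in these data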;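 also: kinetic rate of NADH fluorescence loss reporting ADP formed by the decarboxylase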
* marks the source's active call; other numbers are inactive results; i = inactive; . = no result shown; + = active, no number. Rows were chosen to be rich in hits. Some 6.6% of all compounds tested hit in one or more screens of this group.

SMILES	NADH coupling	MK inhibit	Spn PMK inh	Autofluor 339	DPM-DC inhibit
COc1cc2c(cc1OC)-c1cc(N3CCCCCC3)nc(=O)n1CC2	9%	2	15	2.5*	i
Cc1cc(C(=O)N2CCN(C(=O)C3CCCO3)CC2)no1 (stereo unspecified)	6%	5	13	1.1	i
COc1ccc2[nH]c3c(NCCN(C(C)C)C(C)C)ncnc3c2c1	4%	0	8	3.7*	.
Cn1nnc(NCc2cc(Br)ccc2OCc2cccs2)n1	5%	12	2	1.1	i
COc1ccc2nc(NC(=O)C3CCCN(S(=O)(=O)c4cccc5nsnc45)C3)sc2c1 (stereo unspecified)	4%	7	8	1	i
O=C(c1ccco1)N1CCN(Cc2ccccc2C(F)(F)F)CC1	16%	48*	0	1.1	i
O=C1Nc2ccc(S(=O)(=O)N3CCCCCC3)c3cccc1c23	8%	4	11	2.1*	.
Cn1c(Cc2ccccc2)nnc1SCC(=O)Nc1ccccc1N1CCOCC1	2%	5	1	1.1	i
O=C(CCCC(=O)N(CC(=O)NC1CCCC1)Cc1ccccc1)Nc1ccccn1	9%	3	13	1.1	i
Cc1cccc(N2C(N)=C(C#N)C(C#N)(C#N)C2c2ccccc2)c1 (stereo unspecified)	12%	11	0	2.7*	i
N#CC1=C(N)NC(SCC(=O)Nc2ccccc2)=C(C#N)C12CCCC2	7%	8	1	1.1	i
COc1ccc(-c2ccc(-c3noc(C)n3)c(OC)n2)cc1	7%	5	9	3.8*	.
CC(=O)c1cccc(NC(=O)N2CCCC2C(=O)NC2CCCCC2)c1 (stereo unspecified)	5%	0	14	1.1	i
O=C1c2ccccc2C(=O)N1c1ccc(S(=O)(=O)N2CCN(c3ccccc3)CC2)cc1	4%	0	12	1.1	i
COCCCNC(=O)c1cc2c(=O)n3cccc(C)c3nc2n(C(C)C)c1=N	13%	8	18	5.1*	.
CS(=O)(=O)N1CCN(C(=O)CCC2CCCC2)CC1	14%	10	33*	1.1	i
COc1nc(-c2ccccc2)ccc1-c1noc(-c2cccnc2)n1	12%	9	15	3.5*	.
Cc1nc2c(-c3ccccc3)c(C)nn2c(C)c1CCC(=O)N1CCOCC1	5%	6	8	1.2	i
c1ccc2c(c1)[nH]c1c(N3CCOCC3)ncnc12	5%	3	2	1.7	i
COc1cc2[nH]c(=O)n(CCC(=O)NC3CCCC3)c(=O)c2cc1OC	5%	0	14	2*	i
CCOc1ccccc1Oc1c(C)oc2cc(OC(=O)N3CCOCC3)ccc2c1=O	4%	4	7	1.1	i
Cc1ccccc1OCCCCCn1ccnc1	1%	0	4	1.1	i
COc1ccccc1N1CC(O)=C(c2nc3ccccc3c(=O)[nH]2)C1=N	7%	22	7	2.5*	i
COCCn1c(=NC(=O)c2ccc3c(c2)OCO3)c(C#N)cc2c(=O)n3cccc(C)c3nc21	3%	0	9	1.3	i
O=C(c1cccs1)N(CCO)Cc1cc2cc3c(cc2[nH]c1=O)OCCO3	7%	0	1	2.5*	i
SMILES	NADH coupling	MK inhibit	Spn PMK inh	Autofluor 339	DPM-DC inhibit
CCCCNC(=O)CCC(=O)Nc1ccc2nc(N3CCOCC3)cc(C)c2c1	8%	7	8	4.7*	.
N#C/C(=C(/O)COC(=O)Cc1c[nH]c2ccccc12)c1nc2ccccc2[nH]1	5%	0	12	1.1	i
CCCCN(CC)S(=O)(=O)N1CCC(C(=O)NCc2ccc(F)cc2)CC1	3%	3	15	1	i
COc1ccc(NC(=O)c2cc(-c3ccccc3OC)on2)cc1	20%	48*	11	1.1	i
COc1ccc(-c2cc3nc4n(c(=O)c3s2)CCOC4)cc1	2%	0	4	2.4*	.
COc1ccc(CNC(=O)C2CCN(S(=O)(=O)c3cccc4cccnc34)CC2)cc1	15%	2	27*	1.1	i
COc1cccc(-n2c(SCC(=O)N3CCCC3)nc3c([nH]c4ccccc43)c2=O)c1	3%	6	9	1.1	i
O=S(=O)(c1ccccc1)N1CCN(c2ncnc3sc(-c4ccccc4)cc23)CC1	2%	1	2	5.2*	.
COc1ccccc1NC(=O)c1c(NC(=O)c2ccco2)sc2c1CCC2	3%	2	4	2.3*	.
COc1ccc2[nH]cc(CCN=C3SCC(=O)N3C)c2c1	6%	9	8	1.1	i
CCOC(=O)C1CCN(C(=O)c2cnn3c(C)cc(C)nc23)CC1	15%	0	20	3.5*	i
CCOC(=O)N1CCC2(CC1)C(C#N)=C(N)Oc1c2c(C)nn1-c1cccc(Cl)c1	2%	2	3	1.1	i
CS(=O)(=O)N1CCCC(C(=O)NCCc2ccc(Cl)cc2)C1 (stereo unspecified)	14%	0	26*	0.86	i
CCOC(=O)c1c(NC(=O)COC)sc2c1CCCC2	3%	9	0	1.2	i
O=C1c2ccccc2NC(c2ccccc2)N1Cc1ccco1 (stereo unspecified)	5%	8	1	2.2*	.
Cc1ccc(S(=O)(=O)CC(=O)N(C)C)cc1	2%	4	1	1.1	i
CCOC(=O)N1CCN(S(=O)(=O)c2cccc3ccc(C)nc23)CC1	3%	8	0	1.1	i
O=C(CN1CCN(c2ncccn2)CC1)N1CCN(C(c2ccccc2)c2ccccc2)CC1	16%	49*	0	1.1	i
COCCNC(=O)c1cc2c(-c3ccc(Cl)cc3)nn(C)c2s1	4%	0	7	2.2*	.
Oc1ccc(-c2nc3ncccn3c2Nc2ccc3c(c2)OCCO3)cc1	9%	15	12	1.1	i
Cc1nc2c(c(=O)n1CC1CCCO1)c1nc3ccccc3nc1n2CC(C)C (stereo unspecified)	5%	13	0	1.4	i
CCn1c(CSc2nnc(-c3ccc4c(c3)OCO4)o2)nc2cc(S(=O)(=O)N(C)C)ccc21	6%	1	15	1.2	i
CCCCC(=O)NC(Nc1cc(C)ccn1)(C(=O)OCC)C(F)(F)F (stereo unspecified)	6%	0	19	1.1	i
COc1ccc(-c2oc3ncnc(NCCCN4CCOCC4)c3c2-c2ccc(OC)cc2)cc1	17%	17	16	3.8*	.
COc1ncnc(OC)c1NC(=O)c1ccc(F)cc1	33%	63*	10	0.76	i
CCOc1ccc(S(=O)(=O)Nc2ccccc2C(=O)NCC2CCCO2)cc1 (stereo unspecified)	7%	5	8	2.1*	.

Source: PubChem BioAssay (SRMLSC)
